# Values joined by “and” are separate entries in the source; they are usually repeats but may differ in a detail not shown here. Equal values may be shown once. Results filed as inconclusive are left out. Entries that show only a call come without a potency. Active and inactive are the calls of the source. Unless noted, the call rests on the fitted dose curve; in most records, active means well fitted curve in the direction sought with a large enough effect; inconclusive means small, poorly fitted or top-dose-only effect, or another doubt; inactive means no such curve, though single readings can be large; an effect the other way counts as inactive or inconclusive.
# What was measured:
# [1] = Cytometric Cell-Based qHTS for Inhibitors of the mTORC1 Signaling Pathway in MEF (Tsc2-/-, p53-/-) Cells (AID 2660);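 further: percent of cells above a phospho-rpS6 to PI ratio cutoff in each well; series mostly up to about 38 µM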
# Method in brief: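 Tsc2-/-, p53-/- MEFs (empty vector) exposed to compound 24 h at 37 C, fixed, stained with Alexa-488 anti-phospho-rpS6 Ser235/236 and propidium iodide. Acumen laser scanning; phospho-S6/PI ratio thresholded against 7.5 nM rapamycin, reported as % positive cells.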
# [2] = High Content Imaging Cell-Based qHTS for Inhibitors of the mTORC1 Signaling Pathway in MEF Cells (AID 2667); further: potency means the concentration at half of the fitted maximal effect
# Method in brief: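 Immunofluorescence for rpS6 phosphorylation in MEFs of Tsc2-/-, p53-/- background rescued with WT Tsc2. Compound exposure lasted 24 hrs. Inhibition was scored against rapamycin-treated control wells.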
# [3] = Cytometry Cell-Based qHTS for Inhibitors of the mTORC1 Signaling Pathway in MEF cells (AID 2668); further: potency means the concentration at half of the fitted maximal effect
# Method in brief: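 Phospho-rpS6 (Ser235/236) immunofluorescence over PI signal, scored as % positive cells using thresholds from 7.5 nM rapamycin and DMSO wells, after 24 h compound exposure of WT-Tsc2-rescued Tsc2-/-, p53-/- MEFs. PI cell count recorded for viability.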
# [4] = Validation screen for small molecules that induce DNA re-replication in MCF 10A normal breast cells (AID 463097); further: nearly all actives have a fitted effect of over 60% in size
# Method in brief: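 Read-out is Hoechst total nuclear intensity by fluorescence scanning imager, flagging increased high-DNA-content nuclei. Compounds were incubated with MCF 10A cells for 48 hr (37 C, 5% CO2) before 40 min staining.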
# [5] = molecular target: Ubiquitin carboxyl-terminal hydrolase 2 (Homo sapiens) (UniProt O75604); test: qHTS Validation Assay for Inhibitors of Ubiquitin-specific Protease USP2a Using CHOP2 as the Reporter (AID 463106)
# Method in brief: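 10nM USP2 core + cpd, 30min RT; add 25nM Ub-CHOP2/25nM substrate; 60min RT; FI 485/531nm. Buffer Tris pH 8.0, CaCl2, BME, CHAPS. Norm. to NEM = 100% inhibition; time-zero read flags fluorescent artifacts.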
# [6] = molecular target: DNA polymerase III PolC-type (Bacillus subtilis (strain 168)) (UniProt P13267); test: qHTS Validation Assay for the Inhibitors of DNA Replication in Gram-Positive Bacteria (AID 485295);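 further: reconstituted holoenzyme with PolC plus beta clamp SSB and primase; PicoGreen fluorescence of double-stranded DNA made on primed circular M13 template; series mostly up to about 57 µM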
# Method in brief: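 Double-stranded DNA product detected by PicoGreen fluorescence after EDTA quench. Compound incubated with B. subtilis holoenzyme (PolC, beta subunit, SSB, primase) before substrate addition; primed replication of M13Gori with dNTPs and NTPs at room temperature; DMSO defines 0% inhibition.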
# [7] = molecular target: Tumor susceptibility gene 101 protein (Homo sapiens) (UniProt Q99816); test: qHTS Validation Assay for Iinhibitors of HIV-1 Budding by Blocking the Interaction of PTAP/TSG101 (AID 485342; calls by dose curve)
# Method in brief: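 Fluorescence polarization of 50 nM FITC-PTAP peptide bound to 10 uM Tsg101 binding domain was read after 20 min room-temperature incubation with compounds, in 10 mM HEPES pH 7.5, 0.15 M NaCl, 0.01% Tween 20.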
# [8] = qHTS Validation Assay to Find Inhibitors of Chronic Active B-Cell Receptor Signaling (AID 485345; active means well fitted curve in the direction sought with a large enough effect in the main read-out, with a control signal flat, not every such curve was filed as active)
# Method in brief: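 Read-out: ratio of filter-corrected green (IkappaBalpha fusion) to red (native) luciferase signal in doxycycline-induced TMD8 cells after 4 h at 37C. Titration spanned 46 uM–3 nM; Data were normalised to basal cells and 10 uM MG-132 wells.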
# [9] = molecular target: Beta-2 adrenergic receptor (Homo sapiens) (UniProt P07550); test: qHTS validation assay of beta-arrestin-biased ligands of beta2-adrenergic receptor (AID 485366)
# Method in brief: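 Tango cells expressing recombinant beta2-AR and beta-arrestin with tTA-driven luciferase, in DMEM with 1% FBS. Compounds were titrated up to 46 microM for 18 hr at 37 degrees C. Luminescence was read 15 min after substrate; curves were fitted and class-assigned.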
# [10] = Quantitative high throughput screen for delayed death inhibitors of the malarial parasite plastid, 96 hour incubation (AID 488745); further: nearly all actives have a fitted effect of over 70% in size; further: potency means the concentration at half of the fitted maximal effect
# Method in brief: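 Infected erythrocytes were added to compound in Albumax-supplemented RPMI 1640 at 0.1% parasitemia and 2% hematocrit (final), incubated 96 h at 37 C under 5% CO2, then luciferase reagent was added and luminescence measured.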
# [11] = Quantitative high throughput screen for delayed death inhibitors of the malarial parasite plastid, 48 hour incubation (AID 488752); further: nearly all actives have a fitted effect of over 65% in size; further: potency means the concentration at half of the fitted maximal effect
# Method in brief: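 Readout is firefly luciferase luminescence from a reporter integrated into the parasite genome, with lower signal taken as inhibited growth. Infected red cells (0.1% parasitemia, 2% hematocrit final) are cultured with compound for one 48 h cycle at 37 C.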
# [12] = molecular target: Thioredoxin reductase 1, cytoplasmic (Rattus norvegicus) (UniProt O89049); test: qHTS Assay for Substrates of Mammalian Selenoprotein Thioredoxin Reductase 1 (TrxR1) (AID 488772);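 further: NADPH fluorescence in the first read after selenite addition and not the 8 min delta; series mostly up to about 57 µM; a drop in NADPH fluorescence below the no-compound background marks a TrxR1 substrate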
# Method in brief: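 Quantitative HTS in Tris-HCl buffer at pH 7.5 with EDTA and Tween-20, using rat TrxR1, 400 uM NADPH and 400 uM selenite (final). A fall in initial NADPH fluorescence relative to background marked substrate behaviour.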
# [13] = molecular target: Thioredoxin reductase 1, cytoplasmic (Rattus norvegicus) (UniProt O89049); test: qHTS Assay for Inhibitors of Mammalian Selenoprotein Thioredoxin Reductase 1 (TrxR1) (AID 488773); details: Potency: inhibition;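 further: drop in NADPH fluorescence over an 8 min run after selenite addition; series mostly up to about 57 µM; nearly all actives have a fitted effect of over 40% in size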
# Method in brief: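 Steps: enzyme (90 nM) plus NADPH (400 uM final), 5 min at ~22 deg C; compound added, 15 min; selenite (400 uM final) added; fluorescence followed for 8 min. Concentration-response curves derived from the normalized delta values.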
# [14] = molecular target: Flap endonuclease 1 (Homo sapiens) (UniProt P39748); test: qHTS Validation Assay for the Inhibitors of Human Flap endonuclease 1 (FEN1) (AID 488816)
# Method in brief: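 Readings taken at 0 and 15 min after starting the reaction with 50 nM (final) substrate supplied the signal. Compounds had first sat with 10 nM FEN1 reagent for 15 min at room temperature. Values come from Hill-equation concentration-response fits.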
# [15] = molecular target: M-phase phosphoprotein 8 (Homo sapiens) (UniProt Q99549); test: qHTS Validation Assay for Inhibitors for MPP8 Chromodomain Interactions with Methylated Histone Tails (AID 488949); further: nearly all actives have a fitted effect of over 55% in size; further: potency means the concentration at half of the fitted maximal effect
# Method in brief: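 AlphaScreen proximity signal from streptavidin donor and Ni-chelate acceptor beads (10 ug/mL each) reported binding of MPP8 to trimethyl-K9 H3(1-18) peptide, both at 50 nM. The complex formed 30 min before a 30 min compound exposure at room temperature, in PBS pH 7.4.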
# [16] = molecular target: Methanococcus maripaludis chaperonin (MmCpn) (UniProt Q6LX38); test: High-Throughput Screening for Modulators of Cytosolic Chaperonin Activity: MmCpn Primary Screen (AID 488978);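 further: 50 nM MmCpn enzyme hydrolysing 30 µM ATP at 37 °C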
# Method in brief: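 ATPase activity of 50 nM MmCpn was assayed with 30 uM ATP, 10 minutes at 37C, after a 5 min compound preincubation at room temperature. ADP production was read as HTRF emission at 590 and 665 nm.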
# [17] = High Content Imaging Cell-Based qHTS for Inhibitors of the mTORC1 Signaling Pathway in MEF (Tsc2-/-, p53-/-) Cells (AID 2666);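 further: percent of cells scored positive for phospho-rpS6 Ser235/236 immunostaining by imaging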
# Method in brief: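 Cells were plated, dosed with compound after 24 hrs, and incubated another 24 hrs at 37 degree Celsius. Fixed cells were immunostained for phospho-rpS6 Ser235/236 and counterstained, and the normalized signal was scored as % active cells against rapamycin and DMSO controls.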
# [18] = molecular target: Chromobox protein homolog 1 (Homo sapiens) (UniProt P83916); test: qHTS Validation Assay for Inhibitors of HP1-beta Chromodomain Interactions with Methylated Histone Tails (AID 488953); further: nearly all actives have a fitted effect of over 50% in size; further: potency means the concentration at half of the fitted maximal effect
# Method in brief: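 50 nM HP1-beta + 50 nM biotin-H3(1-18)K9me3, PBS pH 7.4, 0.01% Tween-20, 30 min RT; compound added, 30 min RT; AlphaScreen beads 10 ug/mL final, 30 min dark; luminescence read.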
# [19] = molecular target: ATP-dependent 6-phosphofructokinase (Trypanosoma brucei brucei) (UniProt O15648); test: qHTS Validation Assay to Find Inhibitors of T. brucei phosphofructokinase (AID 485368); further: potency means the concentration at half of the fitted maximal effect
# Method in brief: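 Activity was read as ADP production by luminescence (ADP-Glo) after 45 min at room temperature. The enzyme was 1.25nM PFK in 0.1M TEA pH 8.0 with 0.5 mM F6P, 0.1mM ATP and 5 mM MgCl2. Compounds were titrated up to 57 uM and % activity normalized to no-enzyme and full-enzyme controls.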
# Chain of Flap endonuclease 1 (Homo sapiens) (P39748 whole entry, looked up): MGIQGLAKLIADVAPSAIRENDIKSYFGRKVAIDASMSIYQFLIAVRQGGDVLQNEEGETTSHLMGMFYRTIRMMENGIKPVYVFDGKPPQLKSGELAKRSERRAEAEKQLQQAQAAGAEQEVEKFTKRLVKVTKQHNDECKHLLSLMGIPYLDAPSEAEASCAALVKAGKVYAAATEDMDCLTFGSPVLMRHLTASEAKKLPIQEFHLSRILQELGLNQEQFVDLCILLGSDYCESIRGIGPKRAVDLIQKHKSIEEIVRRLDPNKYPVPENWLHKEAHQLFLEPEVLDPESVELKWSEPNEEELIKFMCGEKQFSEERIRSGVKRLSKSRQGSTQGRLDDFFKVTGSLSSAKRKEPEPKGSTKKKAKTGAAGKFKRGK
# Chain of ATP-dependent 6-phosphofructokinase (Trypanosoma brucei brucei) (O15648 whole entry, looked up): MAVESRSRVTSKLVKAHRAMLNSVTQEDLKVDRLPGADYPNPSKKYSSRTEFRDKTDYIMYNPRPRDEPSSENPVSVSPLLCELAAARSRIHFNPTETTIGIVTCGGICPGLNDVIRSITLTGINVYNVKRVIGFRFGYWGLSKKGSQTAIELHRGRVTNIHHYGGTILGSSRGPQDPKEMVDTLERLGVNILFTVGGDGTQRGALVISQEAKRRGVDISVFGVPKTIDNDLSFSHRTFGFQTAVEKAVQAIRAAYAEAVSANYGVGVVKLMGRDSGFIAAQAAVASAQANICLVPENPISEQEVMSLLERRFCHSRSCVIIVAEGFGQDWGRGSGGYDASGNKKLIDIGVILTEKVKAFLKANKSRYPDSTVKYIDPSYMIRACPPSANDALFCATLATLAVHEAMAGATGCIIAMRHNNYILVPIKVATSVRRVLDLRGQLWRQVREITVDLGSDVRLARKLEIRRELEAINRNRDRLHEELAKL
# Chain of Ubiquitin carboxyl-terminal hydrolase 2 (Homo sapiens) (O75604 whole entry, looked up): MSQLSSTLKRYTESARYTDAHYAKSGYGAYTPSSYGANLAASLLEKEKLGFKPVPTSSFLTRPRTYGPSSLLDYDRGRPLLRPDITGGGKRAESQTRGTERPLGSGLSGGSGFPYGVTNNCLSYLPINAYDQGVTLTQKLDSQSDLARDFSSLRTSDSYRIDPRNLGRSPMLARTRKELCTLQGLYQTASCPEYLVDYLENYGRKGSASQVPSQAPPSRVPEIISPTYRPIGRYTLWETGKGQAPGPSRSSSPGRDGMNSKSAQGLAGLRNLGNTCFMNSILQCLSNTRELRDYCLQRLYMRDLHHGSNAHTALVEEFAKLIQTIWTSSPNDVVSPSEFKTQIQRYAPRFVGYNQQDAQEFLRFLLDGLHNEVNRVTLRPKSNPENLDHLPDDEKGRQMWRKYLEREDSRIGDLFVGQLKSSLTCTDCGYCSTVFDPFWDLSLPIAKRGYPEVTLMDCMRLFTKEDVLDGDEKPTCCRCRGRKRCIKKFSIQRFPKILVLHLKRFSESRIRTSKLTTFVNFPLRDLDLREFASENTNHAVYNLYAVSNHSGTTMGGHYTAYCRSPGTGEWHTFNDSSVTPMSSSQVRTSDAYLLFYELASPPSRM
# Chain of Methanococcus maripaludis chaperonin (MmCpn) (Q6LX38 1-543): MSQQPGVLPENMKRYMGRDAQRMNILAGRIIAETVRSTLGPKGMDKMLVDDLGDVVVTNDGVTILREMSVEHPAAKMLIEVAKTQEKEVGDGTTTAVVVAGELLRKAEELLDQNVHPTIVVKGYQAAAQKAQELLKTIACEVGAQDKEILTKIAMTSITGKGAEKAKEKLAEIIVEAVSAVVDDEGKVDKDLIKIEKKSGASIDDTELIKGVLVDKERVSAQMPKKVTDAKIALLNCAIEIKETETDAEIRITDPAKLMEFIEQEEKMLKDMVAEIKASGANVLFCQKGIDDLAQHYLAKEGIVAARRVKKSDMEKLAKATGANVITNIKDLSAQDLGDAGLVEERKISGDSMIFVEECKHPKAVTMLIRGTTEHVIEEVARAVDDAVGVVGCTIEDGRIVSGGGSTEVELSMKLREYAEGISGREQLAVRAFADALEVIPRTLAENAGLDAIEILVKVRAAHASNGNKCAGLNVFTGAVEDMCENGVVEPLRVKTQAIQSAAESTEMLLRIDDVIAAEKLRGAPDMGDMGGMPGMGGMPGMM
# Chain of Chromobox protein homolog 1 (Homo sapiens) (P83916 whole entry, looked up): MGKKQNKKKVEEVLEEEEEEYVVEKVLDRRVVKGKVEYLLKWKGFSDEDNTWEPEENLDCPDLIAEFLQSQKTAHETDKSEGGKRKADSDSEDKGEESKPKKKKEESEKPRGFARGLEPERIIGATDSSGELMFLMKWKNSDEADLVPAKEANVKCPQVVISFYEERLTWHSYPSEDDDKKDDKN
# Chain of Thioredoxin reductase 1, cytoplasmic (Rattus norvegicus) (O89049 whole entry, looked up): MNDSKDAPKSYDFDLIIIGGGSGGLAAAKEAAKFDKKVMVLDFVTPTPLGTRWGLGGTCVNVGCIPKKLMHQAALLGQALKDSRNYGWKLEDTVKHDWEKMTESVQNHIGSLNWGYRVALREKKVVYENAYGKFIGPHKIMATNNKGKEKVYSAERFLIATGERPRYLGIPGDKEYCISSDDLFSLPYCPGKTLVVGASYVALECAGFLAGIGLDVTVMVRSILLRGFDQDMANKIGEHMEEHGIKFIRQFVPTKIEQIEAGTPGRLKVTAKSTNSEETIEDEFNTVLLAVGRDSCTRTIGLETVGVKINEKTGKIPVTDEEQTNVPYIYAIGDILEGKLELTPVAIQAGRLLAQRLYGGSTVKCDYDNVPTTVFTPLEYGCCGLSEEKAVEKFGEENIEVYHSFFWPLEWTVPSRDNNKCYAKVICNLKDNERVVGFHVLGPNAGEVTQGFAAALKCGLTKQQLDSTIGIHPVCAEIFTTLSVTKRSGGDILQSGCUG
# Chain of Beta-2 adrenergic receptor (Homo sapiens) (P07550 whole entry, looked up): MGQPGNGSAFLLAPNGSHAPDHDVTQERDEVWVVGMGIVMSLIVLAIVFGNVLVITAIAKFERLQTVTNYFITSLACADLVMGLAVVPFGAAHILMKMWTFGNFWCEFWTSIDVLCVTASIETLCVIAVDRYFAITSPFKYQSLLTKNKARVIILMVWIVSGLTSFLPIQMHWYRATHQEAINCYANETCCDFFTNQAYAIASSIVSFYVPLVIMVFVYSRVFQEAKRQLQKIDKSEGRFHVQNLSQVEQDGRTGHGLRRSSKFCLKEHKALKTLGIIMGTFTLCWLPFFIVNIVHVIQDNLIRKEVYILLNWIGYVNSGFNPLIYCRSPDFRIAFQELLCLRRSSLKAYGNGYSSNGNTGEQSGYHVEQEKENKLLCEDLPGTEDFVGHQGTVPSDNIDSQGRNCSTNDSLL
# Chain of DNA polymerase III PolC-type (Bacillus subtilis (strain 168)) (P13267 whole entry, looked up): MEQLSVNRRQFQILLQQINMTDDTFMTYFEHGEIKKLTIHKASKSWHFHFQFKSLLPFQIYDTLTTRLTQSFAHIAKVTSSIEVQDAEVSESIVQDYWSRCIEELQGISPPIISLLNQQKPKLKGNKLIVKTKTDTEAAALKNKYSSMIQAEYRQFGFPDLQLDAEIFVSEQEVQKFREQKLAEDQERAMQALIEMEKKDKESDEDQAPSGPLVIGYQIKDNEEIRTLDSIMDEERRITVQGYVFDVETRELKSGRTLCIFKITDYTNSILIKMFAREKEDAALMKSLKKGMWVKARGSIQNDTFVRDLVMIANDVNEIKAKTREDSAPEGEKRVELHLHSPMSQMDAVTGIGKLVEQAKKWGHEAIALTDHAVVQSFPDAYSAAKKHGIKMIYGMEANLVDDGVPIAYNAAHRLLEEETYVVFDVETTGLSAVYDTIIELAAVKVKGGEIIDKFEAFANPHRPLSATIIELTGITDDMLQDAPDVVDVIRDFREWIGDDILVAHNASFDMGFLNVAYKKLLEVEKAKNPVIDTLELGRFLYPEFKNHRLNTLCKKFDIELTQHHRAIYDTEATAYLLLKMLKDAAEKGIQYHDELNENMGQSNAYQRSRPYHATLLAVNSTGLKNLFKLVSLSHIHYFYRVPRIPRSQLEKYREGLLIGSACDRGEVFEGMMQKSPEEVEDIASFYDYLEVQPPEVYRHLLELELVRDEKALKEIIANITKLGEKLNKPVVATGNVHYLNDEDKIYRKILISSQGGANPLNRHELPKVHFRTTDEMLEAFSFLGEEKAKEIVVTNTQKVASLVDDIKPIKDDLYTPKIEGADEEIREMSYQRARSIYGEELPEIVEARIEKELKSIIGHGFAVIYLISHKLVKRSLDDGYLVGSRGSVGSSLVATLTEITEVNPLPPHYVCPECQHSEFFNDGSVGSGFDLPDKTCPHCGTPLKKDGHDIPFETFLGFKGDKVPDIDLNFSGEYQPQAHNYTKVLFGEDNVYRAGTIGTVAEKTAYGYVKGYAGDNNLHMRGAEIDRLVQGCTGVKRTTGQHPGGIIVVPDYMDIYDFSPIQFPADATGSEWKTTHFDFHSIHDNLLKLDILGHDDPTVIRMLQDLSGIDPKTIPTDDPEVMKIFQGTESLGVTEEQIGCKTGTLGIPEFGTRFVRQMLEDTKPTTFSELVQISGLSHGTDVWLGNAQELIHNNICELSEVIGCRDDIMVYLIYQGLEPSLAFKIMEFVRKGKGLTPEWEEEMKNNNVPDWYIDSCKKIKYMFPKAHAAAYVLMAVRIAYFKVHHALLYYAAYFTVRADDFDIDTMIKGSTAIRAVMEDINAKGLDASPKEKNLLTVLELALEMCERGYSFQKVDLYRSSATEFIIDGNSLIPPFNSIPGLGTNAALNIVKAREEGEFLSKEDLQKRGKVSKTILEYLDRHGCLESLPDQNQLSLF
# Chain of Tumor susceptibility gene 101 protein (Homo sapiens) (Q99816 whole entry, looked up, the tested form may be a part): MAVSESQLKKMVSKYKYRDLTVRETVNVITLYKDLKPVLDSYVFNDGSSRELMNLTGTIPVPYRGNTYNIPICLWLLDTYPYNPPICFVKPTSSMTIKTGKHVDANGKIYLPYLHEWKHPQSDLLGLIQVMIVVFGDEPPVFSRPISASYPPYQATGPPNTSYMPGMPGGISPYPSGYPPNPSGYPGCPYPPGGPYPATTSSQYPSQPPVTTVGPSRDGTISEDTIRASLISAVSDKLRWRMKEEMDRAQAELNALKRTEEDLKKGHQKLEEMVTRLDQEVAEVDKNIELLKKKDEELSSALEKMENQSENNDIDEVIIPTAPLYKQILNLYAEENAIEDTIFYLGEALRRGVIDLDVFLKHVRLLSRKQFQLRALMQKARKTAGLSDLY
Structure (SMILES),outcome [1],Potency [2],Potency [3],Potency [4],Potency [5],Potency [6],outcome [7],outcome [8],outcome [9],Potency [10],Potency [11],outcome [12],Potency [13],Potency [14],Potency [15],outcome [16],Potency [17],Potency [18],Potency [19]
NCCCNCCCCNCCCN,inactive,inactive,inactive,inactive,inactive,inactive,inactive,inactive,inactive,inactive,inactive,inactive,inactive,inactive,inactive,inactive,–,–,–
CCCCCCCCCCCCCCC[C@H](O)[C@H](N)CO,inactive,–,–,–,inactive,inactive,inactive,inactive,–,inactive,inactive,inactive,inactive,inactive,inactive,inactive,inactive,89.1 µM (active),–
CCOC(=O)C12CC1/C(=N/O)c1ccccc1O2 (configuration not stated),inactive,inactive,inactive,inactive,inactive,inactive,inactive,inactive,inactive,inactive,inactive,–,inactive,inactive,inactive,inactive,–,–,–
N#C/C(=C\c1ccc(O)c(O)c1)C(=O)NCCc1ccccc1,inactive,–,10.4 µM (active),–,inactive,inactive,inactive,–,inactive,–,–,inactive,–,inactive,11.2 µM (active) and 18.9 µM (active),inactive,inactive,10 µM (active),15.1 µM (active)
Cn1c(=O)[nH]c2ncn(C)c2c1=O,inactive,inactive,inactive,inactive,inactive,inactive,inactive,inactive,inactive,inactive,inactive,–,inactive,inactive,inactive,inactive,–,inactive,inactive
CC(=O)[C@H]1CCC2C3CC=C4C[C@@H](OS(=O)(=O)O)CC[C@]4(C)C3CC[C@@]21C (some centres not stated),inactive,inactive,inactive,inactive,inactive,inactive,inactive,inactive,inactive,–,–,inactive,inactive,–,inactive,inactive,–,–,–
CC(=O)C(C)=O,inactive,inactive,inactive,inactive,inactive,inactive,inactive,–,inactive,inactive,inactive,inactive,inactive,inactive,inactive,inactive,–,–,inactive
Cn1c(=O)c2[nH]c(-c3ccc(S(=O)(=O)O)cc3)nc2n(C)c1=O,inactive,inactive,inactive,inactive,inactive,inactive,inactive,–,inactive,inactive,–,inactive,inactive,inactive,inactive,inactive,–,inactive,inactive
COc1ccc2c(c1)CCC1C2CC[C@@]2(C)C1CC[C@@H]2NCCCCCCN1C(=O)C=CC1=O (some centres not stated),inactive,inactive,inactive,inactive,inactive,inactive,inactive,inactive,inactive,inactive,inactive,inactive,–,inactive,–,inactive,–,–,–
C=CCN1CCc2c(cc(O)c(O)c2Cl)C(c2ccccc2)C1 (configuration not stated),inactive,–,–,–,inactive,inactive,inactive,inactive,inactive,3.7 µM (active),–,inactive,–,inactive,–,inactive,inactive,–,–
NCCNS(=O)(=O)c1cccc2c(Cl)cccc12,inactive,16.5 µM (active),–,inactive,inactive,inactive,inactive,–,–,–,–,inactive,inactive,inactive,inactive,inactive,inactive,inactive,–
OC1(c2ccc(Cl)cc2)CCN(Cc2c[nH]c3ccccc23)CC1,inactive,–,–,inactive,inactive,inactive,inactive,–,inactive,–,–,inactive,inactive,inactive,–,inactive,inactive,–,–
CCN(CC)CCCCCCCCOC(=O)c1cc(OC)c(OC)c(OC)c1,inactive,inactive,–,inactive,inactive,inactive,inactive,–,–,18.5 µM (active),–,inactive,inactive,–,–,inactive,inactive,inactive,–
Oc1ccc(/C=C/c2ccc(/C=C/c3ccc(O)cc3)c(Br)c2)cc1,inactive,inactive,–,–,inactive,inactive,inactive,–,inactive,–,–,inactive,–,inactive,inactive,inactive,inactive,–,–
CC[C@@H]1Cc2cc(O)ccc2C2=C1c1ccc(O)cc1C[C@H]2CC,inactive,inactive,–,–,inactive,inactive,inactive,–,inactive,inactive,13.1 µM (active),inactive,inactive,inactive,–,inactive,inactive,31.6 µM (active),inactive

# Source: PubChem BioAssay (NCATS)
